Assay results taken from PubChem BioAssay AID1159580 (chemical genetic matrix, 2015).
Out of some 5,500 compounds screened, about 2,000 (36%) were called active. Not shown: some 18% with an inconclusive outcome. Rule as the data show it: active = normalized growth mostly below about 0.91 (no sharp cut-off); inconclusive = no clear call, values can overlap the other calls; inactive = mostly above about 0.92. The list shows a part of the results.

Experiment: chemical genetic growth profiling, strain panel (AID 1159580);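 also: tested at 20 µM; growth read once vehicle control cultures reached saturation at 30 °C; 1 = growth at the plate median or of vehicle wells; lower values mean less growth of the strain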
Details: S. cerevisiae deletion strains, growth OD

Measured: normalized growth

CN(Cc1cnc2nc(N)nc(N)c2n1)c1ccc(C(=O)N[C@H](CCC(=O)O)C(=O)O)cc1
inactive: locus YAL040C, strain CLN3, hits give low values 1 | locus YER002W, strain NOP16, hits give low values 0.996 | locus YNL175C, strain NOP13, hits give low values 1 | locus YNL197C, strain WHI3, hits give low values 1.01 | locus YNL224C, strain SQS1, hits give low values 0.981 | locus YOR083W, strain WHI5 (second series), hits give low values 1.04 | locus YPL241C, strain CIN2, hits give low values 0.984
